Shown are actives, neighbours in structure and some others; about 2.3% of the full set was active somewhere.
Coupling enz: counter-screen for Giardia aldolase inhibitors: coupling enzyme system. coupling enzyme system counterscreen, AmpLite Red fluorescence. activity change, negative = inhibition, % at 58.2 µM, hits read low. actives 0.67% (n = 290,000). AID 2472; in the data active = activity change below about -30%
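First, compound is pin-transferred into glyceraldehyde-3-phosphate coupling-enzyme reagent at 57.5 uM final and held 10 min at RT. Next, substrate, coupling system and AmpLite Red are added. After 20 min RT, fluorescence (525/598 nm) is read.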
Tau fibril ThT: tau fibrillization inhibition (ThT binding); P10636; AID 1460; Potency, µM (series often up to 57.4 µM), inactives show at the highest dose activity, negative = inhibition, most hits filed as inhibitors; actives 2.1% (n = 270,000); recombinant tau K18 P301L, heparin-induced fibrillization, ThT fluorescence; also: potency is read from the fitted curve at half-maximal effect; nearly all actives have a fitted effect of over 55% in size
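Heparin-induced fibrillization of the P301L-mutant K18 repeat-domain fragment of human tau was followed by ThT binding in quantitative high-throughput format.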
Tau fibril FP: blocks human tau fibril formation measured by polarization; actives 0.39% (n = 280,000); Potency, µM (series often up to 57.7 µM), inactives show at the top dose activity, negative = inhibition, most hits filed as inhibitors; K18 P301L tau heparin fibrillization, Alexa594 FP, 6 h; AID 1468; also: potency is read from the fitted curve at half-maximal effect; nearly all actives have a fitted effect of over 55% in size
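Heparin (20 uM) drove fibril formation of recombinant tau K18 P301L, 15 uM unlabeled with 0.24 uM Alexa 594 label, for 6 hr at 37 C in 100 mM sodium acetate pH 7. Fluorescence polarization (555/632 nm) read 1 hr after 30 uM ThT.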
USP1 inh: inhibitors of human USP1/UAF1 deubiquitinase. O94782. Potency, µM (series often up to 57.1 µM), for inactives: at the top dose activity change, negative = inhibition, actives largely listed as inhibitors. recombinant USP1/UAF1, Ub-Rhodamine cleavage fluorescence. actives 0.23% (n = 390,000); also: potency is read from the fitted curve at half-maximal effect; nearly all actives have a fitted effect of over 60% in size
Target sequence (O94782 whole entry, looked up): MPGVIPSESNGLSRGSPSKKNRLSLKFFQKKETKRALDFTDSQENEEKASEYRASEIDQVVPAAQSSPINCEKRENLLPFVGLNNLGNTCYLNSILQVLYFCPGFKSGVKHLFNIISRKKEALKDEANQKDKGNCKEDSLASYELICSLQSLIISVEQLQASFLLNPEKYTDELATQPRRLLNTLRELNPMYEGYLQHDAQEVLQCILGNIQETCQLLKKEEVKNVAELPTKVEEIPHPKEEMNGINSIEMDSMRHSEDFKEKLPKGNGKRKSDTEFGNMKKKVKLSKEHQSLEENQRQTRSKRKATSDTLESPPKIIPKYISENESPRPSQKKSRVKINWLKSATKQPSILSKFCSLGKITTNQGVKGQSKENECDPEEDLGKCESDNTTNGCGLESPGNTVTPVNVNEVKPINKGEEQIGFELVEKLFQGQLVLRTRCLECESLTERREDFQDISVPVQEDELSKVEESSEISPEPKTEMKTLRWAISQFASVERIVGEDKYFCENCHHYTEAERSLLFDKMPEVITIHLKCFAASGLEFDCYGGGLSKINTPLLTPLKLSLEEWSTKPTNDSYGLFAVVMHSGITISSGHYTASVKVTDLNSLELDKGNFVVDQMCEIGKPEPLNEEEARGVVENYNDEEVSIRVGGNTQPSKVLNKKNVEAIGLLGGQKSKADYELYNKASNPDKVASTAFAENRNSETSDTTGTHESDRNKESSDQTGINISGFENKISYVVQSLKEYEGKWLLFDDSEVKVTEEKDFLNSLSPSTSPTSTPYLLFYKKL
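USP1/UAF1 complex (1 nM) preincubated 15 min at room temperature with compound, then Ub-Rho substrate (150 nM final) added. Kinetic fluorescence at 480/540 nm over 6 reads at 60 s intervals; 50 mM HEPES pH 7.8, 0.5 mM EDTA, 0.1 mg/ml BSA, 1 mM TCEP, 0.01% Tween-20.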
Tau fluor cs: counter-screen for tau fibril formation inhibitors; tau K18 P301L Alexa594 fluorescence, heparin fibrillization; Potency, µM (highest dose often 57.7 µM), for the others: at the top dose activity change, negative = decrease; actives 0.93% (n = 280,000); also: potency is read from the fitted curve at half-maximal effect; nearly all actives have a fitted effect of over 55% in size
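Human tau K18 P301L (15 uM unlabeled, 0.24 uM Alexa 594-labeled) in 100 mM sodium acetate pH 7 with 20 uM heparin, 6 hr at 37 C. ThT 30 uM added, 1 hr ambient; Alexa 594 FP and total fluorescence read at 555/632 nm.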
* = called active by the depositor; ? = inconclusive; · = no result given; ! = repeats disagree; [ ] = remark or other dose. Unless noted, calls follow the shape of the dose curve; as a rule, active = well fitted curve in the direction sought with a large enough effect; inconclusive = small, poorly fitted or top-dose-only effect, or another doubt; inactive = no such curve, though single readings can be large; an effect the other way counts as inactive or inconclusive. % is scaled to controls: 0 for no effect and ±100 for the full control effect.

SMILES | Coupling enz | Tau fibril ThT | Tau fibril FP | USP1 inh | Tau fluor cs
COC(=O)C1=C(C)OC(N)=C(C#N)C1c1ccccc1F (configuration not stated) | 4 | -10% | 1% | -17% | -7%
CCOC(=O)C1CCCN(S(=O)(=O)c2cc(-c3cc(C)no3)ccc2C)C1 (configuration not stated) | · | -5% | -6% | -23% | -26%
COc1ccc(N2CSC3=C(C#N)C(c4cc(OC)ccc4OC)CC(=O)N3C2)c(OC)c1 (configuration not stated) | -46* | 13µM* | 28µM* | ? | ?
CC(C)c1ccc(NS(=O)(=O)c2ccc3[nH]cc(C(=O)NCC4CCCO4)c(=O)c3c2)cc1 (configuration not stated) | · | -8% | 16µM* | -16% | ?
CCN(CC)c1ccc(NC(=O)Nc2ccc(C(C)=O)cc2)cc1 | -3 | ? | 8% | -6% | 14µM*[quencher]
Cc1cccc(NC(=O)CSCC(=O)Nc2cccc3ncccc23)c1 | · | · | · | -11% | ·
O=C(N/N=C/c1ccc(-c2ccc([N+](=O)[O-])cc2)o1)C(O)c1ccccc1 (configuration not stated) | 2 | 16µM* | 6% | -1% | ?
N#Cc1ccccc1 | · | · | · | -3% | ·
Cc1ccc(C(=O)Nn2c(O)c(C=C3N=c4ccccc4=N3)sc2=S)cc1 | 0 | ? | -14% | ? | ?
O=C(/C=C\c1ccccc1)c1ccccc1O | 4 | -9%[11.5 µM] | -2%[11.6 µM] | · | -1%[11.6 µM]
O=C(N=Nc1c(O)[nH]c2ccccc12)c1cccs1 | -1 | 10µM* | -14% | -8% | -26%
CS(=O)(=O)c1ccc2c(c1)sc1nc(=O)c(/C=C3/C=CC(=O)C(O)=C3)c(N)n12 | -4 | 4µM* | -2% | ? | ?
CCOc1ccc(/C=N/NC(=O)Cc2csc(Nc3cccc(C(F)(F)F)c3)n2)c(OCC)c1 | -1 | -1% | ? | -19% | ?
COc1ccc2[nH]c3c(N4CCN(Cc5ccc6c(c5)OCO6)CC4)ncnc3c2c1 | 0 | ? | ? | -21% | 20µM*[quencher]
CCc1ccc(NC(=O)CC(c2ccc(C)cc2)N2Cc3ccccc3C2=O)cc1 (configuration not stated) | · | 19% | -9% | -32% | 2%
CCOCCCNC(=O)/C(C#N)=C/c1cc(OC)c(O)c([N+](=O)[O-])c1 | -4 | 14µM* | 10% | -9% | -11%
COc1ccccc1Cc1nc2ccccc2nc1SCC(=O)NCc1ccc(F)cc1 | · | -2% | -6% | -10% | -11%
COc1ccc(NC(=O)c2c(-c3ccccc3)c(-c3ccccc3)nn(C)c2=O)c(OC)c1 | · | -12% | 2% | -1% | -7%
Oc1ccc(NCc2ccc(OCc3ccccc3)cc2)cc1 | -10 | ? | -7% | 3.2µM* | ?
O=C(NN1C(=O)/C(=C/c2ccc(O)c([N+](=O)[O-])c2)SC1=S)c1ccccc1Cl | 7 | 4µM* | 3% | ? | ?
C#CCOc1c(Br)cc(C2C(C(=O)OC)=C(C)NC3=C2C(=O)c2ccccc23)cc1OCC (configuration not stated) | · | 6.3µM* | ? | -19% | 3.5µM*[quencher]
COc1ccc(Cl)cc1NC(=O)c1c(NCc2sccc2C)sc2c1CCCC2 | · | 4µM* | ? | -11% | ?
CCOc1ccccc1NC1=C(Cl)C(=O)N(c2ccc(OC)cc2)C1=O | 0 | ? | -6% | -1% | -28%
CN(C)c1ccc(-c2ccc3ncnc(NCc4ccccc4)c3c2)cc1 | -7 | ? | ? | · | 10µM*[quencher]
Oc1cccc(/C=N/N2CCCCC2)c1O | -3 | · | · | -7% | ·
SMILES | Coupling enz | Tau fibril ThT | Tau fibril FP | USP1 inh | Tau fluor cs
CCOC(=O)C1(C#N)C(=O)CSC1=Nc1ccccc1Cl (configuration not stated) | · | · | · | -14% | ·
O=C(Nc1ccc2nc(-c3ccco3)c(-c3ccco3)nc2c1)N1CCCCCC1 | -37* | 7.1µM* | 14µM* | 32µM* | 8.9µM*[quencher]
CCCc1cc(=O)[nH]c(SCC(=O)Nc2ccc([N+](=O)[O-])cc2C#N)n1 | 3 | 14µM* | 5% | -19% | ?
CCOc1ccc(C(=O)N(CC(=O)Nc2cccc(C)c2C)CC2CCCO2)cc1OC (configuration not stated) | · | · | · | -4% | ·
O=C1/C(=C/c2cccnc2)CCC/C1=C\c1cccnc1 | 6 | 6.3µM* | ? | -15% | -16%
Cc1ccccc1C(=O)Nc1ccc2nc(SCCOc3ccccc3)sc2c1 | · | -10% | ? | -17% | -17%
Cc1ccc(S(=O)(=O)c2c(N)n(/N=C/c3ccco3)c3nc4ccccc4nc23)cc1C | 4 | 16µM* | ? | 3% | ?
O=C(NCC1CCCO1)c1c[nH]c2ccc(S(=O)(=O)Nc3cccc(C(F)(F)F)c3)cc2c1=O (configuration not stated) | · | 6% | ? | 3% | ?
COc1ccc(Oc2c(-c3ccc(O)cc3O)n[nH]c2C)cc1 | 5 | -3% | 12% | -20% | ?
COc1ccc(N=Nc2cnc(C)nc2-c2ccccc2)cc1 | -1 | 18µM* | 10% | -31% | ?
CCc1ccc2oc(-c3cc(N=Cc4cccc(OC)c4O)ccc3O)nc2c1 | -2 | 14µM* | 7% | -17% | ?
C/C(=N\Nc1ccc(C(=O)c2c(C)cc3ccccn23)cc1[N+](=O)[O-])c1ccc(O)cc1 | 0 | ? | ? | -10% | ?
C=C1C(=O)O[C@@H]2C[C@@H](C)[C@@H]3C=CC(=O)[C@@]3(C)[C@@H](OC(C)=O)[C@H]12 | 3 | 4µM* | ? | -20% | -20%
Cc1nc2nc(SCc3ccc(F)cc3Cl)nn2c(C)c1Cc1ccccc1 | · | -6% | 2% | -22% | -3%
COC(=O)C(N)CS (configuration not stated) | -2 | 18µM* | ? | · | -25%
CCOC(=O)CC(=O)CSc1nc2ccc(C)cc2cc1C#N | -9 | ? | -3% | 28µM* | -26%
CC(=Nc1cccc(C)c1)c1sc2ccccc2c1O | 3 | ? | 13% | ? | ?
COc1nc(-c2ccccc2)ccc1-c1noc(-c2ccccc2Br)n1 | · | -15% | ? | -7% | -16%
O=C(COc1ccc(Cl)cc1)Nc1sc2c(c1C(=O)Nc1cccc(Cl)c1)CCCC2 | · | 13µM* | ? | ? | -8%
NNc1nc2sc3c(c2c(=O)n1Cc1ccccc1)CCC3 | -1 | ? | -2% | -18% | -21%
O=C(Oc1cccc2c(O)cccc12)c1ccccc1 | -2 | ? | 11% | -24% | 13µM*[quencher]
CCc1cc(C(=O)O)c(NC(=O)/C=C/c2ccc(OC)cc2)s1 | 3 | 13µM* | -2% | -26% | ?
O=C(Nc1ccccc1)c1ccc(-c2ccc([N+](=O)[O-])cc2)o1 | -1 | · | · | -9% | ·
CCOc1ccc(S(=O)(=O)N(CC(=O)Nc2cccnc2)c2ccc(F)cc2)cc1 | 5 | · | · | -1% | ·
COc1cccc(NC(=O)CN(C)C(=O)c2cccc(S(=O)(=O)N3c4ccccc4CC3C)c2)c1 (configuration not stated) | · | · | · | -4% | ·
